# Most compounds without a hit are left out; they make up all but 12% or so of the library.
# Sfp inh – inhibitors of Bacillus subtilis Sfp phosphopantetheinyl transferase. Potency, µM, actives largely listed as inhibitors. Biochemical Sfp PPTase activity, qHTS. 3.5% of 310,000 active. AID 1490. Q9F4F7;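 note: the enzyme is Sfp with the accession as filed and its product quenches rhodamine fluorescence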
#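 Compounds were incubated with enzyme (final 15 nM) for 15 min at room temperature before substrate addition started the reaction. Fluorescence at 525 nm excitation, 598 nm emission was recorded immediately and after 30 minutes.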
# ALDH1A1 block – blocks purified human ALDH1A1 activity. Potency, µM (highest dose often 75.3 µM), most hits filed as inhibitors. 7.3% of 220,000 active. P00352. Purified ALDH1A1, NADH fluorescence, propionaldehyde substrate; active = well fitted inhibition curve with a large enough effect, not every such curve was filed as active; inconclusive = small, poorly fitted or top-dose-only effect, or another doubt; inactive = no such curve, though single readings can be large or run the other way
# Target sequence (P00352 whole entry, looked up): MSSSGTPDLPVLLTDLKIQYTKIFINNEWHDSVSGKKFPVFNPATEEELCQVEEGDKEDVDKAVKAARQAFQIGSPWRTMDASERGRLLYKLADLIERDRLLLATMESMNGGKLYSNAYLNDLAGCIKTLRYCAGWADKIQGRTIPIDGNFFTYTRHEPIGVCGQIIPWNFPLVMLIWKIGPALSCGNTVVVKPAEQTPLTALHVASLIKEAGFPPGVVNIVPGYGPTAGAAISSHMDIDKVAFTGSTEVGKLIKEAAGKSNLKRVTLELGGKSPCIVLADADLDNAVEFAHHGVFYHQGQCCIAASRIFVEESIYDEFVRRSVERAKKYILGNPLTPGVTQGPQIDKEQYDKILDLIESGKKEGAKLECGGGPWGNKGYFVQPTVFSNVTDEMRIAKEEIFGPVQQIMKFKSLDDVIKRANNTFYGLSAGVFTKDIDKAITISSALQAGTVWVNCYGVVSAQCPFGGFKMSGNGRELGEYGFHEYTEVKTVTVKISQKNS
# VP16 counter – Gal4-VP16 reporter inhibition counter-screen. Drosophila S2 Gal4-VP16 UAS-luciferase, luminescence, 20 h. Potency, µM (doses to about 53.6 µM), hits mostly inhibitors. 3.5% of 310,000 active. AID 2546;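 note: Gal4-VP16 expression switched on by copper sulfate through the metallothionein promoter; nearly all actives have a fitted effect of over 50% in size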
# PLK1 PBD inh – blocks phosphopeptide binding to human PLK1 polo-box domain; P53350; Plk1 PBD binding of FITC phosphopeptide, fluorescence polarization; Potency, µM, usual class: inhibitors; 2.8% of 360,000 active; AID 720504; note: series mostly up to about 57 µM; nearly all actives have a fitted effect of over 65% in size
# RORgamma inh – blocks mouse ROR gamma transcriptional activity; P51450; Potency, µM (series often up to 53.6 µM), most hits filed as inhibitors; Drosophila S2 Gal4-RORgamma UAS-luciferase reporter, 20 h; 5.4% of 310,000 active; AID 2551; note: nearly all actives have a fitted effect of over 60% in size
#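 Luciferase reporter read in Schneider cells carrying Gal4-RORγ (mouse) and UAS-Photinus luciferase; cells given compound 1 h before 700 uM copper sulfate induction, then incubated 20 h at ambient temperature.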
# A number is an active result; n = inactive; u = inconclusive; x = no result shown; ! = repeats disagree; [ ] = remark or other dose. Unless noted, calls come from the whole dose curve; as a rule, active = well fitted curve in the direction sought with a large enough effect; inconclusive = small, poorly fitted or top-dose-only effect, or another doubt; inactive = no such curve, though single readings can be large; an effect the other way counts as inactive or inconclusive.
SMILES,Sfp inh,ALDH1A1 block,VP16 counter,PLK1 PBD inh,RORgamma inh
COCCNC(=O)c1c(NC(=O)c2ccc(Br)o2)n(Cc2ccccc2)c2nc3ccccc3nc12,28.2µM,u,u,n,n
Cc1cccc(C)c1OCc1n[nH]c(=S)n1N,50µM,25µM,n,u,u
Cc1ccc2cc(C=C(C#N)C#N)c(Cl)nc2c1,56µM,n,u,8.4µM,u
C[C@]12CC[C@@H]3c4ccc(OC(=O)N(CCCl)CCCl)cc4CC[C@H]3[C@@H]1CC[C@@H]2O,n,x,n,x,n
C=C(C)C1CCC(C)=CC1c1c(OC)cc(C)cc1OC (stereo not drawn),n,x,n,x,n
Cn1c(O)c(N=Nc2ccc(S(=O)(=O)N3CCOCC3)cc2)c(=O)n(C)c1=O,n,n,n,n,n
COC(=O)CN1CN(c2ccccc2)C2(CCN(Cc3ccc4ccccc4c3)CC2)C1=O,70.8µM,n,n,x,n
Cc1cc(N2CCCC2)ccc1C=C(C#N)C#N,n,n,n[10 µM],u,n
COCC(=O)N(c1c(C)cccc1C)C(C)C(=O)OC (stereo not drawn),n,x,n,x,n
O=C1CSC(c2ccccc2Cl)c2cc(Cl)ccc2N1 (stereo not drawn),n,n,x,x,x
CN(C)c1ccc2c(c1)N=C(c1ccco1)OP2(=S)N1CCOCC1 (stereo not drawn),14.1µM,8.91µM,n,18.9µM,n
C[N+]1(C)C2CCC1CC(OC(=O)c1c[nH]c3ccccc13)C2 (stereo not drawn),n,22.4µM,n,n,n
Cn1c(O)c(C(=O)c2ccccc2)c(=O)n(C)c1=O,n,n,n,n,n
CCc1ccc(C(=O)NN(C(=O)c2cc(C)cc(C)c2)C(C)(C)C)cc1,n,n,n,x,n
CS(=N)(=O)CC[C@H](N)C(=O)O (stereo partly drawn),x,n,x,x,x
CCCCCn1c(=O)c(C(=O)Nc2cnccn2)c(O)c2ccccc21,n,n,n,21µM,n
COc1ccccc1-n1c(O)c(/C=C2\C=Nc3ccccc32)c(=O)[nH]c1=O,u,x,n,u,n
O=C(N/N=C\c1ccc(COc2ccc([N+](=O)[O-])cc2)o1)c1cccc(Cl)c1,n,n,2.51µM,n,1.78µM
O=NN(CCCl)C(=O)NCCCl,n,3.16µM!,u,n,n
CN1c2ccccc2C(NCCCCCCC(=O)O)c2ccc(Cl)cc2S1(=O)=O (stereo not drawn),u,x,n,x,n
O=C1NC(=O)C(=Cc2ccc(-c3ccc(Cl)cc3)o2)C(=O)N1,20µM,x,u,0.67µM,u
CC(C)(c1ccc(OCC2CO2)cc1)c1ccc(OCC2CO2)cc1 (stereo not drawn),n,u,n,x,n
COc1ccc(OC)c(N2C(=O)CC(=O)NC2=O)c1,n,x,n,n,n
CCCN1[C@@H]2C[C@@H](O)CC[C@@H]2C[C@H]1C(=O)OC,n,n,n,x,n
C=C(C)CCl,x,n,n,x,n
SMILES,Sfp inh,ALDH1A1 block,VP16 counter,PLK1 PBD inh,RORgamma inh
C=CCN1C(=O)/C(=C/c2ccc(Br)s2)C(=O)NC1=S,40µM,x,u,1.3µM,n[1.91 µM]
CCCCC1C(=O)NC(=S)N(C)C1=O (stereo not drawn),x,x,x,n,x
NC(=O)c1ccc(N=Nc2c(O)[nH]c(=O)[nH]c2=O)cc1,n,n,n,x,n
CCc1n[nH]c(=S)n1/N=C/c1c(C)nn(-c2ccccc2)c1Cl,n,n,u,n,7.1µM
C[N+]1(C)C2CC[C@H]1CC(OC(=O)C(CO)c1ccccc1)C2 (stereo partly drawn),x,x,x,n,x
C[C@]12CC[C@H]3[C@@H](CC[C@@]45O[C@@H]4C(=O)C(C#N)C[C@]35C)[C@@H]1CC[C@@H]2O (stereo partly drawn),n,x,n,x,u
O=C(c1ccccc1)[C@H]1[C@H](c2ccccc2[N+](=O)[O-])N1C1CCCCC1 (stereo partly drawn),x,n[13.5 µM],x,x,x
CC(Cc1ccc(C(C)(C)C)cc1)CN1CCCCC1 (stereo not drawn),n,x,n,x,n
COCCOC(=O)c1c(N)n(Cc2ccco2)c2nc3ccccc3nc12,56.2µM,n,n,n,n
CCc1ccc(N2C(=O)NC(=O)/C(=C\c3cc(C)n(-c4cc(C(=O)O)cc(C(=O)O)c4)c3C)C2=O)cc1,n,x,n,u,n
NC(CO)Cc1ccccc1 (stereo not drawn),n,n,n,x,n
CCSCC[C@H](N)C(=O)O,x,n[13.5 µM],x,x,x
CCC(=NCCC(c1ccccc1)c1ccccc1)c1c(O)n(C)c(=O)n(C)c1=O,n,n,n,n,n
Cc1ccc(/C=C2/C(=O)NC(=O)N(CC3CCCO3)C2=O)s1 (stereo not drawn),u,10µM,n,6µM,n
CN1CCN(c2ccc([N+](=O)[O-])c3no[n+]([O-])c23)CC1,n,x,5.62µM,n,1.26µM
C=C(C)c1ccccc1 (tested in a mixture with another compound),x,n[13.5 µM],x,x,x
O=C1CCC[C@H]2[C@@H]3CCCN4CCC[C@H](CN12)[C@H]34,n,n,n,x,n
Oc1c(Br)c(Br)c(Br)c(Br)c1Br,x,u,u,26.7µM,n
CCC(=NCc1ccc(F)cc1)c1c(O)n(C)c(=O)n(C)c1=O,n,n,22.4µM,n,n
Cc1c(Cl)cccc1N1C(=O)NC(=O)/C(=C\c2cc(C)n(-c3cccc(C(=O)O)c3C)c2C)C1=O,n,x,n,27µM,n
Nn1c(COc2ccc(Cl)cc2)n[nH]c1=S,35µM,25µM,n,u,u
CCn1c(-c2nn(-c3ccccc3)ccc2=O)n[nH]c1=S,56µM,n,n[10 µM],n,n
NC(N)=Nc1ccc2[nH]c3c(c2c1)C[C@]1(O)[C@@H]2Cc4ccc(O)c5c4[C@]1(CCN2CC1CC1)[C@@H]3O5,n,25µM,n,x,n
N[C@@H](CSCCCO)C(=O)O,50µM,x,n,x,n[10 µM]

# Source: PubChem BioAssay
